Data from PubChem BioAssay (NCI).
“And” between values parts separate entries of the source, which are not always exact repeats. Identical values can stand only once. The panel holds about 83,000 compounds, 20% with a hit somewhere; the sample as a whole holds those more often.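 Each cell line was grown in a 96-well plate and treated with one concentration of compound for 48 hours. Values below 10 were considered active.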 The source made the active and inactive calls.

How the values were obtained:
Assay in all cases: NCI-60 one-dose screen, 48 h (100 = growth as untreated, 0 = no growth, -100 = all killed)
Settings in all cases: 10 µM unless noted
HCT-15 colon = tested on: HCT-15 colon
HT29 colon = tested on: HT29 colon
SNB-75 CNS = tested on: SNB-75 CNS
SNB-19 CNS = tested on: SNB-19 CNS
U251 CNS = tested on: U251 CNS
PC-3 prostate = tested on: PC-3 prostate
SK-MEL-5 melanoma = tested on: SK-MEL-5 melanoma
UACC-62 melanoma = tested on: UACC-62 melanoma
LOX IMVI melanoma = tested on: LOX IMVI melanoma
SK-MEL-28 melanoma = tested on: SK-MEL-28 melanoma

SMILES	growth (HCT-15 colon)	growth (HT29 colon)	growth (SNB-75 CNS)	growth (SNB-19 CNS)	growth (U251 CNS)	growth (PC-3 prostate)	growth (SK-MEL-5 melanoma)	growth (UACC-62 melanoma)	growth (LOX IMVI melanoma)	growth (SK-MEL-28 melanoma)
Nc1n[nH]c2cccc(C#Cc3cccc(C(=O)Nc4ccc(CN5CCOCC5)c(C(F)(F)F)c4)c3)c12	22.5% (inactive)	17.4% (inactive)	52.9% (inactive)	75.2% (inactive)	40.3% (inactive)	29.5% (inactive)	17.5% (inactive)	5.89% (active)	6.76% (active)	14.5% (inactive)
N#Cc1c(N)nnn1Cc1cc(=O)oc2ccc(O)cc12	110% (inactive)	102% (inactive)	100% (inactive)	102% (inactive)	103% (inactive)	97.3% (inactive)	97.9% (inactive)	99.9% (inactive)	102% (inactive)	112% (inactive)
Clc1ccc2c(NCCN3CCN(c4ccnc(N5CCCC5)n4)CC3)ccnc2c1	0.29% (active)	6.82% (active)	90.7% (inactive)	53.7% (inactive)	6.81% (active)	58.6% (inactive)	-16.8% (active)	-29.5% (active)	-70.1% (active)	-17.6% (active)
CC/C(=C(/c1ccc(O)cc1)c1ccc(OCCN2CCCCCC2)cc1)c1ccc(Cl)cc1	31.5% (inactive)	14.2% (inactive)	88.7% (inactive)	80.2% (inactive)	50.7% (inactive)	27.8% (inactive)	67% (inactive)	83.2% (inactive)	67.7% (inactive)	58.5% (inactive)
O=S(=O)(Nc1cc(Sc2cccc3cccnc23)c(O)c2ccccc12)c1ccc(F)cc1	-42.9% (active)	-40.9% (active)	63.8% (inactive)	42.1% (inactive)	5.35% (active)	17% (inactive)	-40.2% (active)	-26.9% (active)	-60.7% (active)	-16.2% (active)
COc1ccc(-c2ccc(-c3ccc(C(=N)N)cn3)s2)cc1Cl	-72.5% (active)	-52.6% (active)	-98.4% (active)	-73.9% (active)	-62.2% (active)	-80.9% (active)	-48.4% (active)	-92.3% (active)	-84.5% (active)	-86.6% (active)
Cc1ccc(-c2nc3nc(-c4ccccc4)nc(N4CCN(S(=O)(=O)c5ccccc5)CC4)c3o2)cc1	103% (inactive)	97.7% (inactive)	-17.2% (active)	32.9% (inactive)	78.9% (inactive)	96.4% (inactive)	95% (inactive)	101% (inactive)	96.7% (inactive)	106% (inactive)
Cc1ccc(NC(=O)c2ccc(CN3CCN(C)CC3)cc2)cc1Nc1nccc(-c2cccnc2)n1	88.5% (inactive) and 48.2% (inactive)	52.9% (inactive) and 24.1% (inactive)	99.4% (inactive) and 82.5% (inactive)	112% (inactive) and 95% (inactive)	89.4% (inactive) and 65.7% (inactive)	89.4% (inactive) and 72% (inactive)	77.7% (inactive) and 63.2% (inactive)	92.3% (inactive) and 87.9% (inactive)	88.4% (inactive) and 77.1% (inactive)	109% (inactive) and 77.8% (inactive)
O=C(CCl)N(O)c1ccc(/C=C/c2ccccc2)cc1	78.3% (inactive) and 66.3% (inactive)	73.1% (inactive) and 38.7% (inactive)	95.9% (inactive) and 96.3% (inactive)	90.1% (inactive) and 86.7% (inactive)	81.5% (inactive) and 73.5% (inactive)	85.7% (inactive) and 86.6% (inactive)	68.6% (inactive) and 65.3% (inactive)	74.6% (inactive) and 72.2% (inactive)	46.8% (inactive) and 36.1% (inactive)	107% (inactive) and 112% (inactive)
O=c1cc(N/N=C/c2ccc(F)cc2)c2cc(Cl)ccc2[nH]1	83.4% (inactive)	88.4% (inactive)	131% (inactive)	91.1% (inactive)	94.4% (inactive)	-43% (active)	11.6% (inactive)	80.4% (inactive)	95.6% (inactive)	90% (inactive)
Nc1nc(Nc2cccnc2)sc1C(=O)c1ccccc1F	27.7% (inactive)	35.9% (inactive)	30.3% (inactive)	43.1% (inactive)	42% (inactive)	43.2% (inactive)	30.1% (inactive)	42.4% (inactive)	29.8% (inactive)	65.9% (inactive)
NS(=O)(=O)c1ccc(C(=O)N=Nc2c(O)[nH]c3c(F)cccc23)cc1	105% (inactive)	99.6% (inactive)	97.7% (inactive)	97.4% (inactive)	98.6% (inactive)	94.9% (inactive)	101% (inactive)	99.6% (inactive)	98% (inactive)	105% (inactive)
COc1nc(=O)n(C2C=CC(=O)O2)cc1F (stereo not given)	58.5% (inactive)	55.8% (inactive)	90.2% (inactive)	97.8% (inactive)	103% (inactive)	110% (inactive)	94.9% (inactive)	59.7% (inactive)	64.9% (inactive)	96% (inactive)
N#C/C(=C\c1ccccc1Cl)c1cc2ccccc2[nH]1	81.4% (inactive)	97.7% (inactive)	83% (inactive)	93.1% (inactive)	85.8% (inactive)	80.5% (inactive)	85.9% (inactive)	76.5% (inactive)	92.4% (inactive)	99% (inactive)
Clc1nccc2c(-c3csc(-c4c[nH]c5ccc(Br)cc45)n3)c[nH]c12	-49.4% (active)	5.95% (active)	21% (inactive)	44.6% (inactive)	-2.09% (active)	19.9% (inactive)	47.2% (inactive)	17% (inactive)	-31.9% (active)	-8.62% (active)
N#CC1=C(N)Oc2c(sc3c(Br)cccc23)C1c1ccccn1 (stereo not given)	28.5% (inactive)	10.6% (inactive)	61.2% (inactive)	48.4% (inactive)	36.5% (inactive)	40.6% (inactive)	40.8% (inactive)	18.3% (inactive)	38.7% (inactive)	65.3% (inactive)
COC(=O)[C@H]1Cc2c([nH]c3ccccc23)[C@@H](c2cccs2)N1	102% (inactive)	97.1% (inactive)	83.8% (inactive)	98.2% (inactive)	97.7% (inactive)	100% (inactive)	100% (inactive)	89.5% (inactive)	104% (inactive)	107% (inactive)
O=[N+]([O-])c1ccc(S(=O)Cc2ccccc2)c([N+](=O)[O-])c1 (stereo not given)	6.6% (active) and -44.4% (active)	-67.6% (active) and -20.6% (active)	105% (inactive) and 50% (inactive)	92.8% (inactive) and 97.7% (inactive)	93.6% (inactive) and 91% (inactive)	93.9% (inactive) and 82.8% (inactive)	88% (inactive) and 75.9% (inactive)	54.6% (inactive) and 82.2% (inactive)	-75.4% (active) and -31.4% (active)	89.4% (inactive) and 23% (inactive)
C#CCn1cnc2cnc(Nc3cccc(NC(=O)CCl)c3)nc21	6.26% [6.25 µM] (active)	0.208% [6.25 µM] (active)	-28.7% [6.25 µM] (active)	11.5% [6.25 µM] (inactive)	-49.2% [6.25 µM] (active)	18.9% [6.25 µM] (inactive)	-59.4% [6.25 µM] (active)	-23.1% [6.25 µM] (active)	-48.6% [6.25 µM] (active)	14.5% [6.25 µM] (inactive)
COc1cc(/C=C2\C(=O)N(CCCCn3c4ccccc4c(=O)c4ccccc43)c3ccccc32)cc(OC)c1O	36.3% (inactive)	41.6% (inactive)	51.7% (inactive)	62.7% (inactive)	67.5% (inactive)	39.9% (inactive)	55.3% (inactive)	37.5% (inactive)	52.8% (inactive)	68.5% (inactive)
O=C(Nc1ccc2ccccc2c1)c1cc2ccccc2cc1O	85.9% (inactive)	98.9% (inactive)	103% (inactive)	97.9% (inactive)	87.2% (inactive)	78% (inactive)	86.7% (inactive)	72.5% (inactive)	94.4% (inactive)	89.1% (inactive)
COc1ccc(-c2nnc3n(C)c(=O)c4ccccc4n23)cc1O	22.9% (inactive)	18.8% (inactive)	9.51% (active)	24.3% (inactive)	15.1% (inactive)	17.9% (inactive)	19% (inactive)	14.2% (inactive)	39.1% (inactive)	50.9% (inactive)
